PubChem BioAssay (EPA / NIEHS)
Activity calls are given as the source filed them. How the source made its calls: active means hit-call score of the fitted dose curve at least 0.9, where 1 is the maximum; inactive means score below 0.9.

Legend:
[1] = ATG_PBREM_CIS: Attagene CIS-FACTORIAL HepG2 Assay for human Phenobarbital-responsive Enhancer Module (PBREM) (AID 2282955); details: HepG2 PBREM cis-reporter, Attagene multiplexed transcription; actives raise or lower the signal
In short: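 Cells were transfected with cis-element reporter units and treated for 24 h, after which RNA was extracted and reporter transcripts measured by RT-PCR and capillary electrophoresis.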

[2] = target: Paired box protein Pax-6 (Homo sapiens) (UniProt P26367); test: ATG_Pax6_CIS: Attagene CIS-FACTORIAL HepG2 Assay for human Paired Box 6 (PAX6) (AID 2282956); details: HepG2 CIS-FACTORIAL PAX6 reporter transcription, RNA readout; actives raise or lower the signal
In short: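 Readout: reporter transcript fluorescence after RT-PCR and capillary electrophoresis. Cells: HepG2, transiently transfected with cis-regulated MRTUs. Exposure 24 h. Gain or loss of signal fitted bidirectionally relative to DMSO.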

[3] = ATG_PXRE_CIS: Attagene CIS-FACTORIAL HepG2 Assay for human Pregnane X Receptor Element (PXRE) (AID 2282957); details: HepG2 Attagene CIS-FACTORIAL PXRE reporter, mRNA; actives raise or lower the signal
In short: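 Read-out: fluorescence of reporter-specific RT-PCR products resolved by capillary electrophoresis, fitted bidirectionally relative to DMSO. Human HepG2 liver cells carried transfected cis-promoter reporter units and were exposed to chemicals for 24 h.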

[4] = ATG_PPRE_CIS: Attagene CIS-FACTORIAL HepG2 Assay for human Peroxisome Proliferator-activated Response Element (PPRE) (AID 2282958); details: HepG2 PPRE cis-element reporter, Attagene transcription factor profiling; actives raise or lower the signal
In short: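 In this cell-based multiplex, a PPRE cis element drives a reporter sequence in transiently transfected HepG2 cells. Following 24 h treatment, labeled cDNA amplicons are sized and quantified by capillary electrophoresis, with DMSO defining baseline.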

[5] = ATG_RORE_CIS: Attagene CIS-FACTORIAL HepG2 Assay for human RAR-related Orphan Receptor Element (RORE) (AID 2282959); details: HepG2 Attagene cis-factorial RORE reporter, mRNA; actives raise or lower the signal
In short: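 Endogenous factor activity at a cis response element is read as reporter transcript levels in HepG2 cells, 24 h post-dose. Transcripts are quantified by RT-PCR with capillary electrophoresis, and data fitted in both directions against DMSO.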

[6] = ATG_Sox_CIS: Attagene CIS-FACTORIAL HepG2 Assay for human SRY-box transcription factor (SOX) (AID 2282960); details: HepG2 Attagene cis-factorial SOX reporter, mRNA; actives raise or lower the signal
In short: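 Measures mRNA induction of a SOX1-associated reporter in HepG2 after 24 h dosing. Fluorescently labelled RT-PCR fragments are separated by capillary electrophoresis, and gain or loss relative to DMSO control is fitted.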

[7] = target: Transcription factor Sp1 (Homo sapiens) (UniProt P08047); test: ATG_Sp1_CIS: Attagene CIS-FACTORIAL HepG2 Assay for human Specificity Protein 1 (Sp1) (AID 2282961); details: HepG2 Sp1 cis-reporter transcription, actives raise or lower the signal
In short: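 Cells: HepG2, transiently transfected with cis-regulated multiplexed reporters. Exposure: 24 h. Detection: reporter transcripts amplified, fluorescently labeled, restriction-digested and sized by capillary electrophoresis. Analysis: bidirectional fit relative to DMSO.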

[8] = ATG_SREBP_CIS: Attagene CIS-FACTORIAL HepG2 Assay for human Sterol Regulatory Element Binding (SREBP) (AID 2282962); details: HepG2 Attagene cis-factorial SREBP reporter, mRNA; actives raise or lower the signal
In short: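 Readout: fluorescent reporter-transcript peaks resolved by capillary electrophoresis after RT-PCR. Cells were human HepG2 carrying transfected cis-promoter reporter constructs, dosed for 24 h. Gain or loss of signal was fitted against DMSO controls.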

[9] = target: Signal transducer and activator of transcription 3 (Homo sapiens) (UniProt P40763); test: ATG_STAT3_CIS: Attagene CIS-FACTORIAL HepG2 Assay for human Signal Transducer and Activator of Transcription 3 (STAT3) (AID 2282963); details: HepG2, Attagene cis-factorial STAT3 reporter transcription; actives raise or lower the signal
In short: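 Readout is reporter transcript quantified by RT-PCR and capillary electrophoresis, with 6-FAM primer extension and HpaI digestion. Total RNA is taken 24 h after dosing transiently transfected HepG2 carrying cis-regulated reporter units. Bidirectional fit against DMSO.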

[10] = ATG_TA_CIS: Attagene CIS-FACTORIAL HepG2 Assay for human TA Basal Promoter (AID 2282964); details: HepG2 Attagene CIS-factorial TA basal promoter reporter; actives raise or lower the signal
In short: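 HepG2 cells transiently transfected with multiplexed cis-promoter reporter units, dosed 24 h. Reporter mRNA measured by RT-PCR, 6-FAM labelling, HpaI digestion and capillary electrophoresis; bidirectional fit versus DMSO baseline, serving as background control.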

Measured: AC50

Transcription factor Sp1 (Homo sapiens), sequence (P08047 whole entry, looked up): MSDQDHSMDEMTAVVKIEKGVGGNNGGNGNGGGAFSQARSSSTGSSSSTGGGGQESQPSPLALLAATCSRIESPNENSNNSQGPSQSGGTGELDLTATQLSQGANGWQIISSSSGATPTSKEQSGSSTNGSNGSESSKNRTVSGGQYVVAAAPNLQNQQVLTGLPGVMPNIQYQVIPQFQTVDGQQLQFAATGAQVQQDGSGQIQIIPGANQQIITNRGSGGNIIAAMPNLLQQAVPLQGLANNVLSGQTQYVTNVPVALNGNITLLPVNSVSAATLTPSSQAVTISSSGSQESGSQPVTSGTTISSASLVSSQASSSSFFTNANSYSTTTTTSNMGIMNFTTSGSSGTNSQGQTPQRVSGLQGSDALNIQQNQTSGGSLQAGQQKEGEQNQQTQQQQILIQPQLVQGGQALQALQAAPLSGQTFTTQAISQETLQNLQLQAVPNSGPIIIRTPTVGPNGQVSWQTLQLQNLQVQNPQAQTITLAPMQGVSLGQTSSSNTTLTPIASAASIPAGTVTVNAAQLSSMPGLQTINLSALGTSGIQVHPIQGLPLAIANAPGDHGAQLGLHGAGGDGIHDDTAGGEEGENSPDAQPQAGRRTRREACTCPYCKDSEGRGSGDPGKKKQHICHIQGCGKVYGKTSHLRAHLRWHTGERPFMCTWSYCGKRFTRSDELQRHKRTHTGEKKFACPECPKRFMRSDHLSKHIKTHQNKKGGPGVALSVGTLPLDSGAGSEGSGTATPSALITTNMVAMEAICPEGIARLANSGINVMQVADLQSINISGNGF
Signal transducer and activator of transcription 3 (Homo sapiens), sequence (P40763 whole entry, looked up): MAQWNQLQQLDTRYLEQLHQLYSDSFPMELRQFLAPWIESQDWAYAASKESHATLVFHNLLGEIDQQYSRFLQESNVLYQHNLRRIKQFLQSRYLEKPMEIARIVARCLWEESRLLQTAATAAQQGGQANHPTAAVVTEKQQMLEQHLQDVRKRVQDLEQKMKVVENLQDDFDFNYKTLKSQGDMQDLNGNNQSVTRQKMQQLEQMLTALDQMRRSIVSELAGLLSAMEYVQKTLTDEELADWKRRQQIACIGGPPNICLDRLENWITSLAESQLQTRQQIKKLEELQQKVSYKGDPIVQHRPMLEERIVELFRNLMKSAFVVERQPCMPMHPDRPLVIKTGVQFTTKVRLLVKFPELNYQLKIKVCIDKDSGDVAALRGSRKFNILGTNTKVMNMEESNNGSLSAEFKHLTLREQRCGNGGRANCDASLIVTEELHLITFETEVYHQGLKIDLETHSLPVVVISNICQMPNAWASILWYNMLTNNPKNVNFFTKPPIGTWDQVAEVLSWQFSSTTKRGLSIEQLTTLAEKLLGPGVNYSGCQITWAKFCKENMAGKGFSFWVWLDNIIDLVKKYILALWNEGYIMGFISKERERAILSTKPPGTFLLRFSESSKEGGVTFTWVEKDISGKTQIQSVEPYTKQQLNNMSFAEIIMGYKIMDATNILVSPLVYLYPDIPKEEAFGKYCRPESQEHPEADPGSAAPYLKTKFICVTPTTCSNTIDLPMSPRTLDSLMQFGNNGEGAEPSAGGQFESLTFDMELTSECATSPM
Paired box protein Pax-6 (Homo sapiens), sequence (P26367 whole entry, looked up): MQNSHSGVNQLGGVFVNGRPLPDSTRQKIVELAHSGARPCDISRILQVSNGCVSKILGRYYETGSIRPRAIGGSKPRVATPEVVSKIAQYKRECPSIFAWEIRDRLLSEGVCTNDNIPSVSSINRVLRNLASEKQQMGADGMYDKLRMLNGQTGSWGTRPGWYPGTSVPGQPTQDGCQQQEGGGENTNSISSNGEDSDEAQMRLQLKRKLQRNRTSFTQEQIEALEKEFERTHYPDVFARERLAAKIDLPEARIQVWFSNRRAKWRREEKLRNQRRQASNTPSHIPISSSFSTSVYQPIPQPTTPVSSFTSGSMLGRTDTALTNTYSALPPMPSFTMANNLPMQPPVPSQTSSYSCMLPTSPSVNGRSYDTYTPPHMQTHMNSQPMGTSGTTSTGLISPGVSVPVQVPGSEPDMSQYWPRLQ

CCCCC(O)(Cn1cncn1)c1ccc(Cl)cc1Cl (stereo not given)
active: [2] 31 µM | [3] 13 µM | [5] 24.7 µM | [9] 50 µM | [10] 65 µM
inactive: [1] | [4] | [6] | [7] | [8]

C=C(C)CN(CC)c1c([N+](=O)[O-])cc(C(F)(F)F)cc1[N+](=O)[O-]
active: [1] 13.3 µM | [3] 9.5 µM
inactive: all other assays above

CCSC(=O)N1CCCCCC1
active: [3] 15.9 µM
inactive: all other assays above

CO/N=C(/C1=NOCCO1)c1ccccc1Oc1ncnc(Oc2ccccc2Cl)c1F
active: [1] 5.03 µM | [2] 9.47 µM | [3] 0.483 µM | [8] 1.25 µM
inactive: all other assays above

COC(=O)NC(=S)Nc1ccccc1NC(=S)NC(=O)OC
active: [1] 21.3 µM | [3] 7.61 µM | [4] 34 µM
inactive: all other assays above

O=c1n(Cl)c(=O)n(Cl)c(=O)n1Cl
active: [3] 50 µM
inactive: all other assays above

CS(=O)(=O)c1cc(C(F)(F)F)ccc1C(=O)c1cnoc1C1CC1
active: [3] 40.2 µM
inactive: all other assays above

CCOc1nc(C(Cl)(Cl)Cl)ns1
active: [3] 33.5 µM | [5] 70.3 µM
inactive: all other assays above

CC1(C)CON(Cc2ccccc2Cl)C1=O
active: [3] 14.8 µM | [4] 50 µM | [5] 13.4 µM
inactive: all other assays above

CC1(C)C(C(=O)OC(C#N)c2cccc(Oc3ccccc3)c2)C1(C)C (stereo not given)
active: [3] 1.74 µM | [4] 11 µM
inactive: all other assays above

CCCC(=NOCC)C1=C(O)CC(CC(C)SCC)CC1=O (stereo not given)
active: [3] 29.5 µM
inactive: all other assays above

CCNC(=O)NC(=O)C(C#N)=NOC
inactive: all assays above

CC(C)C1(C)N=C(c2ncccc2C(=O)O)NC1=O (stereo not given)
inactive: all assays above

CNC(=O)N(C)c1nnc(C(C)(C)C)s1
active: [3] 50 µM
inactive: all other assays above

COP(=S)(OC)Oc1ccc([N+](=O)[O-])c(C)c1
active: [3] 13.5 µM | [4] 50 µM | [5] 50 µM | [8] 14 µM
inactive: all other assays above

CCOc1nc(F)cc2nc(S(=O)(=O)Nc3c(Cl)cccc3Cl)nn12
active: [3] 10.1 µM
inactive: all other assays above

Clc1nc(Cl)nc(Nc2ccccc2Cl)n1
active: [3] 39.7 µM | [4] 18.7 µM
inactive: all other assays above
